Results from PubChem BioAssay (Tox21).
“And” between values parts separate entries of the source, which are not always exact repeats. Equal entries are not always repeated. Inconclusive results are not listed. Entries that show only a call come without a potency. Some structures have more than one record in an assay (separate samples or runs), and their calls can disagree. The source made the active and inactive calls. The call rests on the fitted dose curve; in most records, active means well fitted activation curve with a large enough effect in the repeat runs; inconclusive means weak or mixed curves; inactive means flat fitted curve, though single readings scatter.

assay: A CellTox Green Cytotoxicity Assay to monitor cytotoxicity in HEK293 cells - 40 hour (AID 1224871); conditions: CellTox Green fluorescence; series mostly up to 76.8 µM; cytotoxicity increase: at the top concentration; further: nearly all actives have a fitted effect of over 45% in size
Description: National Center for Advancing Translational Sciences [NCATS]
NIH Chemical Genomics Center [NCGC]
U.S. Environmental Protection Agency [EPA]
National Institutes of Environmental Health Sciences [NIEHS]
National Toxicology Program [NTP]
Cell-based models are critical for drug discovery. Determining the natural cytotoxic effects resulting from test compounds is an essential research activity. A CellTox Green Cytotoxicity Assay to monitor cytotoxicity in real time of continues cell culture during 40 hours of the compound treatment was used to screen Tox21 10K library compounds in Hek293 cells. CellTox Green Cytotoxicity Assay is a nonlytic, homogeneous, biofluorescent method to measure cytotoxicity in cell culture after experimental manipulation. The assay system uses a proprietary asymmetric cyanine dye that is excluded from viable cells but preferentially stains the dead cell's DNA. […] Viable cells produce no appreciable increases in fluorescence. Therefore, the fluorescence signal produced by the binding interaction with dead cell DNA is proportional to cytotoxicity.
The mixture of Hek293 cell suspension and reagents were dispensed at 600cells/6 ul/well in 1536-well tissue culture treated black solid bottom plates using a Multidrop dispenser. After the assay plates were incubated at a 37 C/5% CO2 incubator for 5 hours, 23 nL of compounds dissolved in DMSO, positive and negative controls was transferred to the assay plate by a pintool work station. The plates were incubated at 37 C for 40 hours. The fluorescence intensity were measured at 0h, 8h, 16h, 24h, 32h and 40h time points using ViewLux plate reader during compound treatment.
Potency means the concentration at half of the fitted maximal effect.

Row | SMILES | Potency | cytotoxicity increase
1 | CCCCC(CC)COCC1CO1 (stereo not given) | inactive | –
2 | COc1ccccc1/C=C/C=O | inactive | –
3 | CCCCCCCCCC(=O)OC | inactive | –
4 | CCOC(=O)C(C#N)=C(c1ccccc1)c1ccccc1 | – | -7.49% [at 35.3 µM] (inactive)
5 | CCCCC(CC)COC(=O)c1ccc(N(C)C)cc1 (stereo not given) | inactive | –
6 | OC1CCCCCCCCCCC1 | inactive and 43.6 µM (active) | –
7 | CCCCc1oc2ccccc2c1C(=O)c1cc(I)c(OCCN(CC)CC)c(I)c1 | 44 µM (active) | –
8 | O=C1c2cccc(O)c2C(=O)c2c(O)cccc21 | inactive | –
9 | CC(C)(C)NC(=O)[C@H]1CC[C@H]2[C@@H]3CC[C@H]4NC(=O)C=C[C@]4(C)[C@H]3CC[C@]12C | inactive | –
10 | CCCCC/C=C/C=C/C=O | 54.5 µM (active) | –
11 | CCCc1c(OCCCCc2nn[nH]n2)ccc(C(C)=O)c1O | inactive | –
12 | Nc1ccccc1N | 50.1 µM (active) | –
13 | O=C(Nc1ccc([N+](=O)[O-])cc1Cl)c1cc(Cl)ccc1O | 24.5 µM (active) and 13.1 µM (active) | –
14 | CCCC(=O)O | inactive | –
15 | c1ccc2c(c1)Oc1ccccc1S2 | 49.8 µM (active) and inactive | –
16 | O=C(O)c1ccccc1Nc1cccc(C(F)(F)F)c1 | inactive | –
17 | COC(C)COC(C)COC(C)CO (stereo not given) | inactive | –
18 | CC(C)CC(C)(O)C#CC(C)(O)CC(C)C (stereo not given) | inactive | –
19 | c1ccc(Nc2ccccc2)cc1 | 19.5 µM (active) and inactive | –
20 | O=C(c1ccccc1)c1ccc(O)cc1O | inactive | –

Row | SMILES | Potency | cytotoxicity increase
21 | Nc1ncnc2nc[nH]c12 | inactive | –
22 | COc1cc([C@@H]2c3cc4c(cc3[C@H](O)[C@H]3COC(=O)[C@H]23)OCO4)cc(OC)c1OC | inactive | –
23 | CCCCNS(=O)(=O)c1ccccc1 | inactive | –
24 | O=C(COc1ccc(Cl)cc1)N1CCN(Cc2ccc3c(c2)OCO3)CC1 | inactive | –
25 | c1ccncc1 | inactive | –
26 | Cc1ccc2c(n1)Oc1ccc(C(C)C(=O)OCC(=O)N(C)C)cc1C2 (stereo not given) | inactive | –
27 | COC(=O)c1ccccc1 | inactive | –
28 | C/C=C/C(=O)O | inactive | –
29 | Cc1ncc[nH]1 | inactive | –
30 | C[C@]12CCC(=O)C=C1CC[C@@H]1[C@@H]2C(=O)C[C@@]2(C)[C@H]1CC[C@]2(O)C(=O)CO | inactive | –
31 | NC=O | – | 2.05% (inactive)
32 | CN1C(C(=O)Nc2ccccn2)=C(O)c2ccccc2S1(=O)=O | inactive | –
33 | O=C(/C=C/c1ccccc1)OCc1ccccc1 | inactive | –
34 | CCCCOCCOCCOCCO | inactive | –
35 | Cc1ccc(C)c(O)c1C | inactive | –
36 | O=S(=O)(O)c1ccc(O)cc1 | inactive | –
37 | C=C(C)C(=O)OCCOC(=O)C(=C)C | inactive | –
38 | CC(C(=O)O)c1cccc(C(=O)c2ccccc2)c1 (stereo not given) | inactive | –
39 | S=C(NC1CCCCC1)NC1CCCCC1 | inactive | –
40 | COc1ccc(OC)c(C(O)CNC(=O)CN)c1 (stereo not given) | inactive | –
